# Source: publication PMC5540273 (PLoS ONE, 2017)
# How the values were obtained:
# Conditions in all cases: concentration: 1 μM, replicates: in singlicate; n = 1
# [1] = tested on: NEK11
# [2] = tested on: NEK1
# [3] = tested on: NEK2
# [4] = tested on: NEK3
# [5] = tested on: NEK4
# [6] = tested on: NEK5
# [7] = tested on: NEK6
# [8] = tested on: NEK7
# [9] = tested on: NEK9
# [10] = tested on: T1, NIK
# T1 construct: gene MAP3K14
# 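Also: KINOMEscan kinase panel screen.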
SMILES,%Inh [1] [%],%Inh [2] [%],%Inh [3] [%],%Inh [4] [%],%Inh [5] [%],%Inh [6] [%],%Inh [7] [%],%Inh [8] [%],%Inh [9] [%],%Inh [10] [%]
Cc1cccc(Nc2nc(NCCN)ncc2C(N)=O)c1 [GSK1292139],3,0,0,31,29,47,0,0,18,0
COc1cc(Nc2nccc(N3CCC(NS(=O)(=O)c4ccc(NC(C)=O)cc4)CC3)n2)cc(OC)c1OC [GSK1379825],0,83,1,89,3,100,62,86,45,26
Nc1ncc(-c2ccc3nccc(-c4ccncc4)c3c2)cc1S(=O)(=O)N1CCCCC1 [GSK1693850],0,2,8,4,0,18,0,0,15,11
Cn1cc(-c2cnc(N)c3c(-c4ccc5c(c4)CCN5C(=O)Cc4ccccc4)csc23)cn1 [GSK2593074],47,0,28,1,0,5,0,0,0,0
CN(c1ccc(NC(=O)Nc2cccc(Cl)c2)cc1)c1ccnc(N)n1.Cl [GW830707],28,0,16,0,0,7,14,0,3,9
Cc1ccc(NC(=O)c2ccnc(N3CCCCC3)c2)cc1-c1ccc(C(=O)NCC2CC2)cc1 [GW775610],0,0,0,4,0,0,0,8,20,15
CC(C)(C)c1ccc(C(=O)Nc2cn3cc(-n4ccnc4)ccc3n2)cc1,0,0,0,35,0,13,2,0,3,0
O=C1NC(=O)C(c2ccccc2Cl)=C1Nc1cccc(Cl)c1 [SB-342409],0,5,10,56,11,7,1,16,20,0
COc1cc(Nc2ccnc3cc(-c4ccncc4)ccc23)cc(OC)c1OC.Cl [GW494610],8,0,0,0,0,5,1,0,4,0
Nc1ncc(-c2cn[nH]c2)c2scc(-c3ccc4c(c3)CCN4C(=O)Cc3ccccc3)c12 [GSK2593067],87,7,85,0,11,21,3,0,0,3
CCn1c(-c2nonc2N)nc2c(-c3ccccc3)ncc(OCCCN)c21.O=C(O)C(F)(F)F.O=C(O)C(F)(F)F [GSK260205],1,0,1,7,21,1,0,0,0,30
COC(=O)Nc1nc2ccc(Oc3ccc(NC(=O)Nc4cc(C(F)(F)F)ccc4F)cc3)cc2[nH]1.Cl [GW654607],0,0,0,0,0,13,0,19,57,60
CN(c1ccc(F)c(NC(=O)c2cccc(OC(C)(C)C#N)c2Cl)c1)c1ccc2nc(NC(=O)C3CC3)sc2n1,0,3,0,7,1,0,0,8,5,0
CC(C)c1nc(-c2cccc(NS(=O)(=O)c3c(F)cccc3F)c2)c(-c2ccnc(Nc3ccc(N4CCOCC4)nc3)n2)s1.Cl [GSK1723980],97.8,0,48,0,6,0,55,76,88,95.4
NCCC(NC(=O)c1cc(Br)c(-c2ccnc3[nH]ccc23)s1)c1ccccc1.O=C(O)C(F)(F)F.O=C(O)C(F)(F)F (stereo not drawn) [GSK1307810],30,71,19,0,0,96.3,3,0,4,49
COc1ccc(C)c(Nc2ccnc(Nc3ccc(-c4cnc[nH]4)cc3)n2)c1.Cl [GW784041],0,0,2,7,0,14,0,4,0,0
COc1cccc(C2=C(Nc3cccc(O)c3)C(=O)NC2=O)c1 [SB-390771],0,0,0,19,2,2,0,7,15,7
Cn1cc(-c2ccc3c(c2)CCN3C(=O)Cc2cc(F)cc(C(F)(F)F)c2)c2c(N)ncnc21 [GSK2635225],8,9,18,0,13,0,6,0,25,15
Cc1nn2c(=O)cc(N3CCO[C@H](C)C3)nc2n1Cc1cccc(Cl)c1Cl [GSK2373693],0,0,18,0,0,75,0,0,0,21
Cn1cc(-c2ccc3c(c2)CCN3C(=O)Cc2cc(F)cc(F)c2F)c2c(N)ncnc21 [GSK2634140],38,7,84,0,32,8,18,0,8,26
N#Cc1cnc2cc(-c3cnc(CNCCN4CCOCC4)s3)ccc2c1Nc1ccc(Oc2ccccc2)cc1 [GW664114],25,0,82,20,1,0,0,0,17,0
COc1cc(Nc2nccc(N3CCC(NC(=O)Nc4ccc5c(c4)OCO5)C3)n2)cc(OC)c1OC (stereo not drawn) [GSK1379766],0,46,20,45,26,100,18,29,21,20

SMILES,%Inh [1] [%],%Inh [2] [%],%Inh [3] [%],%Inh [4] [%],%Inh [5] [%],%Inh [6] [%],%Inh [7] [%],%Inh [8] [%],%Inh [9] [%],%Inh [10] [%]
O=C(Nc1n[nH]c2nc(-c3cccc(O)c3)ccc12)C1CC1 [SB-711805],7,4,2,19,0,0,0,0,8,8
CN(C)CCOc1ccc(-c2cc(-c3ccc(Cl)c(O)c3)c(-c3ccncc3)[nH]2)cc1.Cl.Cl [SB-684387],38,9,14,2,0,22,0,0,17,0
Nc1cccc(-c2ccc3c(N)n[nH]c3c2)c1 [GSK2193613],17,11,11,0,0,6,0,0,8,6
CN(c1ccc(NC(=O)N2CCN(CCCN3CCOCC3)CC2)cc1)c1ccnc(Nc2ccc(CS(C)(=O)=O)cc2)n1.Cl [GW830899],0,0,14,9,0,3,14,0,0,0
Fc1cc(Cl)ccc1Nc1ccnc2cc(-c3ccc(CN4CCSCC4)o3)ccc12 [GW560106],22,0,1,5,0,9,0,0,5,28
CN(C)c1ncnc2nc[nH]c12 [SKF-31736],0,0,0,41,0,12,0,0,0,51
COC(=O)Nc1nc2cc(Oc3ccc(NC(=O)Nc4cccc(SC)c4)cc3)ccc2[nH]1.Cl [GW697999],22,0,0,4,4,11,0,0,3,0
Cc1ccc(O)cc1Nc1ccnc2ccc(C(C)(C)C)cc12 [GW856805],23,21,9,39,1,17,20,25,10,31
Cl.Cl.NCC(NC(=O)c1cc(-c2cccnc2)c(-c2ccnc3[nH]ccc23)s1)c1ccccc1 (stereo not drawn) [GSK1323434],15,13,1,18,24,13,4,0,11,35
CCNC(=O)/C=C/c1n[nH]c2cc(Sc3ccccc3C(=O)NC)ccc12,0,0,0,26,0,5,38,0,0,0
O=C(Nc1n[nH]c2nc(-c3ccccc3O)ccc12)C1CC1 [SB-711880],0,0,0,18,0,0,0,3,6,18
COC(=O)Nc1nc2ccc(Oc3ccc(CC(=O)Nc4cc(C(F)(F)F)ccc4F)cc3)cc2[nH]1 [GW680903],0,0,0,6,14,13,0,0,45,25
Cl.O=C(Nc1ccc(Oc2ccc3[nH]c(NC(=O)c4ccco4)nc3c2)cc1)Nc1cc(C(F)(F)F)ccc1F [GW683134],0,0,2,0,0,0,0,0,79,13
Cl.Cl.NC(CNC(=O)c1cc(Br)c(-c2ccnc3[nH]ccc23)s1)c1ccccc1 (stereo not drawn) [GSK1322949],0,54,0,5,0,16,0,0,23,11
COc1cccc(CC(=O)N2CCc3cc(-c4cn(C)c5ncnc(N)c45)ccc32)c1 [GSK2608899],49,21,74,4,44,24,18,11,25,0
CCNc1nccc(-c2c(-c3ccc(F)cc3)ncn2C2CCN(C)CC2)n1,0,1,0,0,0,5,0,1,0,0
O=C(Nc1n[nH]c2nc(-c3ccccc3)ccc12)C1CC1 [SB-708999],36,0,0,2,5,49,24,0,7,18
Cc1ccc(C)c(NC(=O)Nc2ccc(C)c(-c3ccc(C(=O)Nc4ccncc4)cc3)c2)c1 [GSK1398473],0,0,1,5,0,8,1,0,7,4
O=C(O)C(F)(F)F.O=c1[nH]ccc2nc(N[C@@H]3CCNC3)nc(Nc3ccc4c(c3)S(=O)(=O)CC4)c12 [GSK2181306],0,6,46,8,16,0,3,5,19,77
CC(C)NCC(Cc1ccccc1)NC(=O)c1cc(Br)c(-c2ccnc3[nH]ccc23)s1.Cl.Cl (stereo not drawn) [GSK1383281],0,91.9,13,16,0,68,0,0,0,0
CC(C)c1nc(-c2ccc(F)c(NS(=O)(=O)c3c(F)cccc3F)c2)c(-c2ccnc(Nc3ccc(N4CCOCC4)nc3)n2)s1 [GSK1804250],97.6,16,31,3,10,1,7,8,85,9
COc1cccc(-c2nc(-c3ccccc3)[nH]c2-c2ccncc2)c1 [SB-610250],26,100,0,11,16,1,4,0,4,0

SMILES,%Inh [1] [%],%Inh [2] [%],%Inh [3] [%],%Inh [4] [%],%Inh [5] [%],%Inh [6] [%],%Inh [7] [%],%Inh [8] [%],%Inh [9] [%],%Inh [10] [%]
COc1cccc(NC(=O)NCCNc2ccnc(Nc3ccc(F)cc3)n2)c1 [GSK1379879],0,0,0,9,0,11,0,0,0,27
CSc1ccc(NC2=C(c3ccc(Cl)cc3)C(=O)NC2=O)cc1 [SB-317658],28,4,0,0,0,29,33,0,1,21
CNc1nccc(-c2ccc3c(N)n[nH]c3c2)n1 [GSK2206003],0,4,2,2,0,14,0,0,9,33
COc1cccc2c(-c3ccncc3)c(-c3ccc(F)cc3)nn12 [GW468513],0,0,0,0,4,7,0,0,0,0
Cc1ccccc1CC(=O)N1CCc2cc(-c3cn(C)c4ncnc(N)c34)ccc21 [GSK2603346],58,89,97,0,29,34,0,0,0,21
O=C(Nc1c(F)cccc1F)c1cc(C(=O)c2ccccc2F)c[nH]1 [GSK1326180],16,0,0,0,0,0,0,0,5,0
Cc1cccc(Nc2nc(N[C@H]3CCCC[C@H]3N)ncc2C(N)=O)c1.Cl [GSK986310],0,2,15,19,24,13,10,8,25,23
N#CC1(c2cccc(C(=O)Nc3cccc(Oc4ccc5nc(NC(=O)C6CC6)sc5n4)c3)c2)CC1,0,40,0,30,0,0,0,0,0,0
CS(=O)(=O)c1cccc(CNc2nc(Nc3ccc4c(c3)CCC(=O)N4)ncc2C(F)(F)F)c1,0,0,0,37,0,28,6,0,0,0
COc1ccc(NC(=O)c2ccoc2)cc1-c1ccc(C(=O)NCC2CC2)cc1 [GW810437],0,0,0,37,0,0,0,0,7,40
Cc1ccc(-c2ccc3occ(-c4ccc(S(C)=O)cc4)c3c2)nn1 (stereo not drawn),0,0,0,30,0,0,0,0,0,0
Cc1ccc(NC(=O)c2cccc(N3CCCCC3)c2)cc1-c1ccc(C(=O)NCC2CC2)cc1 [GSK1917008],0,27,16,11,23,12,0,13,35,68
CN1CCN(Cc2ccc(NC(=O)Nc3ccc(N(C)c4ccnc(Nc5ccc(CS(C)(=O)=O)cc5)n4)cc3)cc2)CC1.Cl [GW827654],19,45,0,16,24,98.3,3,30,49,0
O=C(Nc1n[nH]c2cc(-c3cccs3)ccc12)C1CC1 [SB-731284],18,0,0,20,39,0,0,0,0,14
Cc1ccc(Nc2ccnc(Nc3ccc(C)c(F)c3)n2)cc1O.Cl [GW582868],3,0,1,10,7,4,0,0,0,10
Nc1ncnc2scc(-c3ccc(NC(=O)Cc4cc(F)ccc4F)cc3)c12.O=C(O)C(F)(F)F [SB-731254-M],36,20,24,35,16,47,3,0,20,0
Cc1cc(-c2ccnc(Nc3cccc(C#N)c3)n2)cc(C)c1O [GSK1440913],1,0,0,43,1,83,0,0,13,62
Cc1cc(-c2c(-c3ccc(F)cc3)ncn2CCCN2CCOCC2)nc(N)n1 [SB-222517],0,33,0,25,0,0,9,0,0,12
CN(C)CCNS(=O)(=O)c1ccc(-c2ccnc3[nH]ccc23)cc1 [GSK977620],0,99.8,0,0,4,1,1,0,0,0
Cc1ccc(O)cc1Nc1ccnc2cc(-c3ccc(CN4CCCCC4)o3)ccc12 [GW557777],0,0,11,3,0,0,0,9,0,0
CCOc1nccc(-c2c(-c3ccc(F)cc3)ncn2C2CCNCC2)n1 [SB-249175],50,9,0,13,0,31,4,10,7,5
c1ccc(Oc2ccc(Nc3ccnc4cc(-c5ccc(CN6CCCCC6)o5)ccc34)cc2)nc1 [GW567143],0,0,0,0,25,0,0,0,2,6
